Data as given in PubChem BioAssay.
Activity calls are given as the source filed them.
Note: test concentration not given here.

Experiment: JC-1 mitochondrial signal, unstimulated MM1S myeloma – cell-based, JC-1 fluorescence, 24 h, 100 nL compound, profiling panel (AID 1170)
Conditions: MM1S mitochondrial potential, higher = more signal
Work on `CCCC[C@H]1OB(O)C[C@H]2C1=C(C)C[C@H]1C(=O)N(Cc3ccccc3)C(=O)[C@H]12` yielded a z-score of 0.625. Compound `COc1ccc(NN2C(C(O)c3ccc(OC)c(OCc4ccccc4)c3)C=CC3C(=O)N(C4CCCCC4)C(=O)C32)cc1` (centres undefined) has a z-score of -1.33. Work on `COCC(=C=CC[C@H](O)c1ccc(OCCO)cc1)C[C@H](O)c1cc(Cl)cc(Cl)c1O` yielded a z-score of -1.42. `O=C/C=C/c1ccc2c(c1)OCO2` gave a z-score of 0.386. `Cc1ccc(S[C@]2(C(=O)NCC(C)C)CC(=O)N(Cc3ccccc3Cl)[C@@H]2c2ccc(CO)cc2)cc1` showed a z-score of 0.767. Compound `CN(C)C(=O)[C@]1(CCC(=O)OC(C)(C)C)N=C(c2ccc(OCCCO)cc2)O[C@@H]1c1ccccc1N=[N+]=[N-]` has a z-score of -0.325. With `[N-]=[N+]=NCc1ccccc1C[C@]1(C(=O)NCCN2CCOCC2)N=C(c2ccc(OCCCO)cc2)O[C@H]1c1ccccc1N=[N+]=[N-]` the z-score was -1.16. For `O=C1O[C@H](c2ccccc2)[C@H](c2ccccc2)N2[C@H]1[C@@H](C(=O)Nc1nc3ccccc3s1)[C@]1(C(=O)Nc3ccccc31)[C@H]2c1ccc(O)cc1`, the z-score was -0.564.

Experiment: resazurin metabolic signal in A549 cells – cell-based, resazurin fluorescence, 24 h, PK04 Diversity Set, profiling panel (AID 1171)
Conditions: A549 viability, higher = more signal, called active from +8 up or from −8 down
In the case of `CN1CCC(CCCO)=CC1c1ccc(CN2CCCC2)cc1` (centres undefined), the z-score is reported as 0.819 (inactive). In the case of `C=C[C@H](C)[C@@H](O)c1ccc(O)c2ccccc12`, the z-score is reported as -0.292 (inactive). For `COCCOC(=O)N1C(=O)[C@@]2(c3cc(C#CC4=CCCCC4)ccc31)[C@H](C(=O)N1CCc3cc(OC)c(OC)cc3C1)[C@H]1C(=O)O[C@H](c3ccccc3)[C@H](c3ccccc3)N1[C@@H]2c1ccccc1OCCO`, the z-score was 0.267 (inactive). With `COC(=O)C1=CC(CCCO)=CC(C2CC2)N(Cc2sc3ccccc3c2Cl)C=C1C(=O)OC` (centres undefined) the z-score was 0.0509 (inactive). In the case of `NC(=O)NCC#Cc1ccc2c(c1)[C@]1(C(=O)N2)[C@H](C(=O)N2CCCCCCC2)[C@H]2C(=O)O[C@H](c3ccccc3)[C@H](c3ccccc3)N2[C@@H]1c1ccc(OCCO)cc1`, the z-score is reported as -0.316 (inactive). In the case of `COc1ccccc1CN1C(=O)c2ccccc2[C@@H](C(=O)NCCN2CCOCC2)[C@@H]1c1ccc(CO)cc1`, the z-score is reported as 1.33 (inactive). In the case of `O=c1cccc(C=Cc2ccccc2)o1`, the z-score is reported as 0.261 (inactive). In the case of `C=C[C@@H](COC(C)=O)N(Cc1ccc([N+](=O)[O-])cc1)S(=O)(=O)c1ccc(Br)cc1`, the z-score is reported as 2.05 (inactive). In the case of `CC(C)C(=C=CC[C@@H](O)c1ccccc1OCCO)C[C@@H](O)c1ccccn1`, the z-score is reported as 0.248 (inactive). With `CCCCC=C[C@@H](NC(=O)c1ccc(C(=O)OC)cc1)c1ccccc1` the z-score was 3.37 (inactive). With `O=c1oc(-c2ccccc2)nc2cc(Br)ccc12` the z-score was -0.141 (inactive). With `C=CC(COC(C)=O)NS(=O)(=O)c1ccc(Br)cc1` (centres undefined) the z-score was -0.283 (inactive). With `CS(=O)(=O)CCOC(=O)C1=CC(CCCO)=CC(c2cccs2)N(Cc2cc3c(cc2Br)OCO3)C=C1C(=O)OCCS(C)(=O)=O` (centres undefined) the z-score was 0.885 (inactive). In the case of `CCC[C@@H]1C=C(C(=O)O)[C@H](c2ccc(C)cc2)N1S(=O)(=O)c1ccc(C)cc1`, the z-score is reported as -0.112 (inactive). With `CC(C)NC(=O)[C@@H]1c2ccccc2C(=O)N(Cc2ccccc2)[C@H]1c1ccc(CO)cc1` the z-score was 0.748 (inactive). With `Cc1ccc(S[C@]2(C(=O)NCc3ccccc3)CC(=O)N(Cc3ccccc3)[C@@H]2c2ccc(CO)cc2)cc1` the z-score was -0.114 (inactive). In the case of `COC(=O)c1ccc(C(O)C2C=CC3C(=O)N(C)C(=O)C3N2NC(=O)OC(C)(C)C)o1` (centres undefined), the z-score is reported as 0.347 (inactive). In the case of `COc1ccc(C(=O)Nc2cccc(CN3C(=O)[C@]4(O[C@H](CC(=O)N5CCC[C@H]5CO)[C@@H]([Si](C)(C)c5ccc(OC)cc5)[C@@H]4C)c4ccccc43)c2)cc1`, the z-score is reported as -2.2 (inactive). With `CC(C)Cc1ccc(CN2CC[C@@H](NS(=O)(=O)c3ccccc3)C2)cc1` the z-score was -0.235 (inactive). For `C=CCC(OC(C)=O)[C@@H]1[C@@H](N(Cc2cccc3ccccc23)C(=O)c2cccc3ccccc23)c2cc(OCCCO)ccc2N1C(=O)c1ccc2ccccc2n1` (some centres undefined), the z-score was 0.0076 (inactive). For `COCCOC(=O)N1C(=O)[C@@]2(c3cc(C#CCNC(N)=O)ccc31)[C@H](c1ccc(OCCO)cc1)N1[C@H](c3ccccc3)[C@H](c3ccccc3)OC(=O)[C@H]1[C@@H]2C(=O)N1CCc2cc(OC)c(OC)cc2C1`, the z-score was -0.189 (inactive). In the case of `O=C1C=CC(=O)[C@@H]2CC(COc3ccccc3)=C3[C@@H](CCc4ccccc4)OB(O)C[C@@H]3[C@H]12`, the z-score is reported as -0.108 (inactive). For `[N-]=[N+]=NCc1ccccc1[C@@H]1OC(c2ccc(OCCCO)cc2)=N[C@]1(Cc1ccccc1N=[N+]=[N-])C(=O)NCc1ccccc1`, the z-score was -0.234 (inactive). For `NCCCCCCNC(=O)[C@H]1C[C@H]2C(=O)NCC(=O)N2[C@H]1c1cccc(OCCO)c1`, the z-score was 1.34 (inactive). In the case of `CCCCCN1CC=CC23O[C@@H]4/C=C\CCC(C)OC(=O)C4[C@H]2C(=O)N(CCCCCO)[C@@H]3C1=O` (some centres undefined), the z-score is reported as 0.475 (inactive). In the case of `O=C(NCc1ccccc1)[C@]1(CCS(=O)(=O)c2ccccc2)N=C(c2ccc(OCCCO)cc2)O[C@@H]1c1ccccc1`, the z-score is reported as -0.704 (inactive). For `C=CC(=C)C1=CCO[C@@H]1[C@H]1CCCN1S(=O)(=O)c1ccccc1[N+](=O)[O-]`, the z-score was 0.707 (inactive). For `COc1ccc(C(=O)Nc2cccc(CN3C(=O)[C@@]4(O[C@@H](CCn5cc(CCO)nn5)[C@H]([Si](C)(C)c5ccc(OC)cc5)[C@H]4C)c4ccccc43)c2)cc1`, the z-score was -4.55 (inactive). For `CCCC[C@H]1OB(O)C[C@H]2C1=C(C)C[C@H]1C(=O)N(Cc3ccccc3)C(=O)[C@H]12`, the z-score was 0.174 (inactive). With `COc1ccc(NN2C(C(O)c3ccc(OC)c(OCc4ccccc4)c3)C=CC3C(=O)N(C4CCCCC4)C(=O)C32)cc1` (centres undefined) the z-score was 0.817 (inactive). For `COCC(=C=CC[C@H](O)c1ccc(OCCO)cc1)C[C@H](O)c1cc(Cl)cc(Cl)c1O`, the z-score was 0.799 (inactive). With `O=C/C=C/c1ccc2c(c1)OCO2` the z-score was -0.362 (inactive). For `Cc1ccc(S[C@]2(C(=O)NCC(C)C)CC(=O)N(Cc3ccccc3Cl)[C@@H]2c2ccc(CO)cc2)cc1`, the z-score was -0.0989 (inactive). With `CN(C)C(=O)[C@]1(CCC(=O)OC(C)(C)C)N=C(c2ccc(OCCCO)cc2)O[C@@H]1c1ccccc1N=[N+]=[N-]` the z-score was 1.84 (inactive). For `[N-]=[N+]=NCc1ccccc1C[C@]1(C(=O)NCCN2CCOCC2)N=C(c2ccc(OCCCO)cc2)O[C@H]1c1ccccc1N=[N+]=[N-]`, the z-score was -0.901 (inactive). With `O=C1O[C@H](c2ccccc2)[C@H](c2ccccc2)N2[C@H]1[C@@H](C(=O)Nc1nc3ccccc3s1)[C@]1(C(=O)Nc3ccccc31)[C@H]2c1ccc(O)cc1` the z-score was -0.358 (inactive).
